VDR inhibitor = Inhibitors of the vitamin D receptor (VDR): qHTS | Vitamin D3 receptor (Homo sapiens), P11473 | VDR-SRC2-3 peptide fluorescence polarization, 2 h | Potency, µM, most hits filed as inhibitors | hit rate 0.93% among 400,000
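The screen uses fluorescence polarization to detect compounds that interfere with recruitment of the SRC2-3 coactivator peptide to VDR; plates are read after 2 h at room temperature.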
PLK1 PBD inh = qHTS for Inhibitors of PLK1-PDB (polo-like kinase 1 - polo-box domain): Primary Screen | Serine/threonine-protein kinase PLK1 (Homo sapiens), P53350 | Plk1 PBD binding of FITC phosphopeptide, fluorescence polarization | Potency, µM, usual class: inhibitors | hit rate 2.8% among 360,000 | AID 720504, 2013; further: series mostly up to about 57 µM; nearly all actives have a fitted effect of over 65% in size
Target sequence (P53350 whole entry, looked up, the tested form may be a part): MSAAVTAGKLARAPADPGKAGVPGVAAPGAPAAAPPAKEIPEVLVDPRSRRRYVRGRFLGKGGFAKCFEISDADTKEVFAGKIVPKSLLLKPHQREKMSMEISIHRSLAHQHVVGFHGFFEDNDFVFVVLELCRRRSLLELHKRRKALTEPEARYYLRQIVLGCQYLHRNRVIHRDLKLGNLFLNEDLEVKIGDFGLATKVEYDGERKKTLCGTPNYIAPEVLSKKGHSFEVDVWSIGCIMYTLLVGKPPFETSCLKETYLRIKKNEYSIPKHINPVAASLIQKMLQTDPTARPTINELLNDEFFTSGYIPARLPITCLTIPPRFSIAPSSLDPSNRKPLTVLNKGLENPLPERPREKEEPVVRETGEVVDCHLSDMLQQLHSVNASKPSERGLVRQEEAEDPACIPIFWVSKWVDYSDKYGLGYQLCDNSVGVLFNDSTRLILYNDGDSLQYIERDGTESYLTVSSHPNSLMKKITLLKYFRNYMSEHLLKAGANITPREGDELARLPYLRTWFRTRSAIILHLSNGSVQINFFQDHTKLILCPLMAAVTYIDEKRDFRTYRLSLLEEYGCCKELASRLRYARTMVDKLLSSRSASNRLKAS
mIDH1 inhibitor = qHTS for Inhibitors of mutant isocitrate dehydrogenase 1 (IDH1): qHTS; IDH1-R132H enzyme, NADPH consumption, diaphorase/resazurin fluorescence; Potency, µM (series often up to 76.6 µM), actives largely listed as inhibitors; hit rate 0.093% among 390,000; AID 602179, 2012; further: nearly all actives have a fitted effect of over 65% in size
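IDH1-R132H (0.5 ug/mL dispensed) in pH 7.5 Tris buffer was preincubated 30 min with compound, then given a substrate mix of 0.016 mM NADPH and 2 mM alpha-KG for 80 min at room temperature; remaining NADPH was read by diaphorase/resazurin fluorescence.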
Sfp inh = qHTS Assay for Inhibitors of Bacillus subtilis Sfp phosphopantetheinyl transferase (PPTase); Potency, µM, usual class: inhibitors; hit rate 3.5% among 310,000; Biochemical Sfp PPTase activity, qHTS; 4'-phosphopantetheinyl transferase ffp (Bacillus subtilis), Q9F4F7; AID 1490, 2009;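 further: the enzyme is Sfp with the accession as filed and its product quenches rhodamine fluorescence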
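Fluorescence-quenching assay with 15 nM Sfp, 5 uM rhodamine-CoA and 12.5 uM BHQ-2-labelled ybbR peptide in pH 7.6 Hepes/MgCl2 buffer. Enzyme was pre-incubated with compound for 15 min at room temperature. Rate was taken from the 30-min fluorescence change (525/598 nm).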
TrxR1 inh = qHTS Assay for Inhibitors of Mammalian Selenoprotein Thioredoxin Reductase 1 (TrxR1): qHTS; recombinant rTrxR1, NADPH fluorescence consumption, selenite substrate; Potency, µM (highest dose often 114 µM), actives largely listed as inhibitors; hit rate 1% among 390,000; further: nearly all actives have a fitted effect of over 65% in size
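Rat TrxR1 (90 nM in the dispensed reagent) was pre-reduced with 400 uM NADPH for 5 min at room temperature, then incubated with compound for 15 min. After 400 uM selenite was added, NADPH fluorescence (Ex 340/Em 450 nm) was followed for 8 min.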
TrxR1 substrate = qHTS Assay for Substrates of Mammalian Selenoprotein Thioredoxin Reductase 1 (TrxR1): qHTS | Thioredoxin reductase 1, cytoplasmic (Rattus norvegicus), O89049 | Potency, µM (series often up to 114 µM) | purified TrxR1 substrate turnover, NADPH consumption readout | hit rate 0.01% among 390,000 | AID 588456, 2011; further: nearly all actives have a fitted effect of over 50% in size
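Rat TrxR1, dispensed at 90 nM, was prereduced with 400 uM NADPH (final) for 5 min at ~22 deg C, then incubated with compound 15 min before 400 uM selenite. A first-read NADPH fluorescence drop versus no-compound background flagged substrates.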
TbPYK confirm = qHTS of Trypanosoma Brucei Inhibitors: Confirmatory Assay for Cherry-picked Compounds | Potency, µM (highest dose often 76.9 µM), usual class: inhibitors | AID 720569, 2013 | recombinant TbPYK, Kinase-Glo ATP luminescence | shares compounds with PLK1 PBD inh | hit rate 67% among 890; further: nearly all actives have a fitted effect of over 70% in size
TbPYK ADP-Glo = qHTS of Trypanosoma Brucei Inhibitors: Orthogonal Assay for Cherry-picked Compounds | Potency, µM (doses to about 76.9 µM), actives largely listed as inhibitors | recombinant TbPYK, ADP-Glo luminescence, 60 min | hit rate 62% among 890 | AID 720584, 2013 | shares compounds with PLK1 PBD inh; further: nearly all actives have a fitted effect of over 75% in size
Large screens that a line does not name were inactive (follow-up assays come after a bar, where shown). Hits are enriched below; roughly 5.2% of the tested compounds scored in any of these assays. The call rests on the fitted dose curve; in most records, active means well fitted curve in the direction sought with a large enough effect; inconclusive means small, poorly fitted or top-dose-only effect, or another doubt; inactive means no such curve, though single readings can be large; an effect the other way counts as inactive or inconclusive.

CN(C)C(=S)N=Nc1[nH]c2ccccc2c1O	PLK1 PBD inh 17µM, TrxR1 inh inconclusive | TbPYK confirm 5.6µM | TbPYK ADP-Glo 6.3µM
CCCc1nnc(NC(=O)CCS(=O)(=O)Cc2ccccc2)s1	none
COc1ccccc1N1CCN(C(=O)c2cnn(-c3ccc(C)c(C)c3)c2C2CCN(C(=O)OC(C)(C)C)CC2)CC1	none (no result: PLK1 PBD inh, Sfp inh)
Cc1ccc(O)c(NC2=C(Cl)C(=O)N(Cc3ccccc3)C2=O)c1	VDR inhibitor inconclusive, PLK1 PBD inh 3µM, Sfp inh 7.1µM, TrxR1 inh 10µM | TbPYK confirm 16µM | TbPYK ADP-Glo 20µM
Cc1ccc(N=Cc2cc3c(cc2[N+](=O)[O-])OCO3)cc1[N+](=O)[O-]	VDR inhibitor inconclusive, PLK1 PBD inh inconclusive (no result: Sfp inh)
CCN(CC)c1ccc(C(=C2C=CC(=[N+](CC)CC)C=C2)c2ccc(N(CC)CC)cc2)cc1	VDR inhibitor inconclusive, PLK1 PBD inh 29.9µM, TrxR1 inh inconclusive (no result: Sfp inh) | TbPYK confirm 22.4µM | TbPYK ADP-Glo inactive
Cc1ccc(S(=O)(=O)N2CCN(C)CC2)cc1[N+](=O)[O-]	none
COc1ccc2c(c1)C(=O)[C@H](OC(=O)N[C@H]1CCCc3ccccc31)[C@@H](c1ccc(OC)c(Br)c1)O2	none (no result: PLK1 PBD inh, mIDH1 inhibitor, TrxR1 inh, TrxR1 substrate)
CCCCCC(=O)Nc1cccc(C2=NOC3(C2)C[C@@H](C(N)=O)N(C(=O)c2cc([N+](=O)[O-])cc([N+](=O)[O-])c2C)C3)c1 (stereo partly drawn)	none
CCOc1cc2c(c3c1C(c1ccccc1)N(S(=O)(=O)c1ccc(C)cc1)C3)C(=O)C=CC2=O (stereo not drawn)	PLK1 PBD inh inconclusive (no result: VDR inhibitor, mIDH1 inhibitor, Sfp inh, TrxR1 inh, TrxR1 substrate) | TbPYK confirm 1.6µM | TbPYK ADP-Glo 2.8µM
COc1ccc(O)c(/C=c2/sc3nc4cc(C)c(C)cc4n3c2=O)c1	VDR inhibitor inconclusive, PLK1 PBD inh 11µM, Sfp inh 8.9µM | TbPYK confirm 10µM | TbPYK ADP-Glo 11µM
Cc1cccnc1C(NC(=O)C1CCN(CCCc2ccccc2)CC1)c1ccc(Cl)cc1 (stereo not drawn)	none (no result: VDR inhibitor, mIDH1 inhibitor, Sfp inh, TrxR1 inh, TrxR1 substrate)
O=C(CSc1nnc(CNc2ccc(F)cc2)n1Cc1ccco1)N1CCOCC1	none
CCN(CC)c1ccc(N)cc1S(=O)(=O)Nc1ccccc1OC	VDR inhibitor 39.8µM, PLK1 PBD inh 3.36µM, Sfp inh 11.2µM, TrxR1 inh inconclusive | TbPYK confirm 7.94µM | TbPYK ADP-Glo 11.2µM
Cc1ccccc1NC(=O)c1c(C)oc2ccc(O)c(CN3CCN(C)CC3)c12	none (no result: PLK1 PBD inh, Sfp inh)
CCOc1ccccc1NC(=O)Cn1c(=O)n(Cc2cccs2)c(=O)c2cccnc21	none (no result: PLK1 PBD inh, Sfp inh)
CCOC(=O)c1c(C)oc2ncnc(Nc3ccc(F)cc3Cl)c12	none (no result: PLK1 PBD inh, Sfp inh)
O=C(c1cccc(S(=O)(=O)N2CCc3ccccc3C2)c1)N1CCN(c2ccc(O)cc2)CC1	none | TbPYK confirm 5µM | TbPYK ADP-Glo 14µM
CN(C)C(=O)c1ccc(N=Nc2c(O)c3ccccc3[nH]c2=O)cc1	none (no result: Sfp inh)
Cn1c(=O)[nH]c(=O)c2c1nc(SCCN1CCCCC1)n2CCCc1ccccc1	VDR inhibitor 35µM, PLK1 PBD inh 2.4µM, Sfp inh 3.5µM | TbPYK confirm 3.5µM | TbPYK ADP-Glo 4.5µM
Nc1c(C(=O)N2CCOCC2)sc2nc(N3CCOCC3)c3c(c12)CCCC3	VDR inhibitor 71µM, PLK1 PBD inh 27µM, Sfp inh 10µM | TbPYK confirm 7.9µM | TbPYK ADP-Glo 14µM
